Several values for one entry are separate records, joined by “and”; a condition that tells them apart may be missing. Equal entries are not always repeated. Inconclusive results are not listed. Activity calls are given as the source filed them. Unless noted, calls come from the whole dose curve; as a rule, active = well fitted curve in the direction sought with a large enough effect; inconclusive = small, poorly fitted or top-dose-only effect, or another doubt; inactive = no such curve, though single readings can be large; an effect the other way counts as inactive or inconclusive.
Tests used:
[1] = Cell Viability - BJ (AID 421; calls by dose curve;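 note: potency is the fitted concentration of half-maximal effect; cells exposed to compound for 40 hours at 37 °C before readout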); conditions: BJ fibroblast viability, qHTS
In short: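 Luminescent ATP signal (CellTiter-Glo, 20 min at room temperature) served as the read-out of viable BJ cells after 40 hours of compound treatment. Responses were scaled between DMSO and 100 uM tamoxifen, and AC50 values were obtained by Hill modeling.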

[2] = Cell Viability - HepG2 (AID 433; calls by dose curve;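 note: potency is the fitted concentration of half-maximal effect; potency for ATP loss meaning cytotoxicity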); conditions: qHTS
In short: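 In this qHTS format, a 40 h, 37 °C compound incubation of HepG2 cells in complete medium precedes a 20 min CellTiter-Glo step at room temperature. Tamoxifen and doxorubicin serve as positive controls; Hill-equation fits yield AC50.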

[3] = Cell Viability - MRC5 (AID 434; calls by dose curve;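 note: potency is the fitted concentration of half-maximal effect; potency reflects cytotoxicity seen as loss of intracellular ATP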); conditions: MRC5 lung fibroblast viability, qHTS
In short: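 ATP luminescence read-out (CellTiter-Glo, 20 min RT) after 40 hr, 37 °C compound exposure of 1500 MRC5 cells/well. Data normalized to DMSO (basal) and 100 uM tamoxifen (100% inhibition); AC50 from standard Hill equation.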

[4] = Cell Viability - SK-N-SH (AID 435; calls by dose curve; note: potency is the fitted concentration of half-maximal effect); conditions: SK-N-SH neuroblastoma cell viability qHTS
In short: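 Human neuroblastoma line, 40 h exposure at 37 °C, ATP quantified via luciferase luminescence; DMSO and 100 uM tamoxifen define 0 and 100% inhibition for AC50 fitting.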

[5] = Cell Viability - NIH 3T3 (AID 541); conditions: NIH 3T3 cell viability, qHTS; activity change, negative = cytotoxicity: at 92.2 µM (top of the series);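 note: plate controls were DMSO alone for no effect and tamoxifen positive control for full effect; nearly all actives have a fitted effect of over 25% in size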
In short: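 qHTS format; 40 hr compound exposure, 37 °C; CellTiter-Glo luminescence (cellular ATP) read-out after 20 min at RT. Decrease in ATP = cytotoxicity; AC50 from standard Hill fit.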

[6] = Cell Viability - HUV-EC-C (AID 542); conditions: HUV-EC-C endothelial cell viability, qHTS; series mostly up to 92.2 µM; note: % is set by controls: 0 for no effect and ±100 for the full control effect; nearly all actives have a fitted effect of over 35% in size
In short: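 Luminescent ATP read-out (CellTiter-Glo, 20 min room temperature) after 40 hr compound treatment of HUV-EC-C cells at 37 °C. Concentration-response data fitted with the standard Hill equation to give AC50; tamoxifen and doxorubicin served as positive controls.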

[7] = Cell Viability - H-4-II-E (AID 543); conditions: H-4-II-E rat hepatoma viability; series mostly up to 92.2 µM; note: % is set by controls: 0 for no effect and ±100 for the full control effect; nearly all actives have a fitted effect of over 35% in size
In short: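 qHTS, rat hepatoma H-4-II-E, 1500 cells/well; 40 hr compound exposure, 37 °C; CellTiter-Glo ATP luminescence after 20 min RT; AC50 by standard Hill fit.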

[8] = Cell Viability - SH-SY5Y (AID 544); conditions: SH-SY5Y neuroblastoma cell viability; viability change, negative = cytotoxic: at 92.2 µM (top of the series); note: nearly all actives have a fitted effect of over 55% in size
In short: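 SH-SY5Y, 1500 cells/well, 5 hr pre-incubation 37 °C; cpd 40 hr 37 °C; CellTiter-Glo 20 min RT; luminescence (ATP) read. qHTS concentration-response, Hill fit → AC50. Tamoxifen, doxorubicin as positive controls.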

[9] = Cell Viability - Renal Proximal Tubule (AID 545); conditions: renal proximal tubule cells viability; at 91.7 µM (top of the series), primary cells of rat origin unless noted; note: nearly all actives have a fitted effect of over 40% in size
In short: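 In this qHTS format, normal rat kidney-derived proximal tubule cells in complete culture medium receive compound titrations, then sit 40 hours at 37 °C before luciferase-based ATP quantitation; potency is reported as AC50 from concentration-response curves.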

[10] = Cell Viability - Mesenchymal (AID 546); conditions: mesenchymal cells viability, qHTS; series mostly up to 91.7 µM;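 note: cells exposed to compound for 40 hours before reading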
In short: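 Human renal mesenchymal cells (glomerulus-derived), 1000 cells/well, 5 hr 37 °C pre-incubation; compound 40 hr, 37 °C; CellTiter-Glo, 20 min RT; luminescence; AC50 via Hill equation.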

[11] = Cellular Toxicity (caspase-3) Jurkat (AID 655); conditions: Jurkat caspase-3 activation, luminescence, DMSO = 0%, tamoxifen = 100%; at 92.2 µM (top of the series);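 note: cells exposed to compound for 16 h at 37 °C before reading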
In short: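 qHTS in human Jurkat T-cell leukemia line: 16 hr compound treatment at 37 °C, caspase-3/7 activity measured by Caspase-Glo luminescence. AC50 derived from Hill equation.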

[12] = Cellular Toxicity (caspase-3) HUV-EC-C (AID 656); conditions: HUV-EC-C cells, caspase-3 activation (apoptosis), vehicle = 0, 100 µM tamoxifen = 100%; series mostly up to 92.2 µM
In short: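 Concentration-dependent caspase 3/7 induction was assessed in HUV-EC-C cells exposed for 16 hours. Data scaled between DMSO and tamoxifen (100 uM) controls.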

[13] = qHTS Assay for Identification of Small Molecule Inducers of Hypoxia Response (AID 2120; active = well fitted curve in the direction sought with a large enough effect in the signal ratio, with a control signal flat, not every such curve was filed as active; the % refers to the signal ratio; note: 0% is about no effect); conditions: hypoxia response reporter cells, beta-lactamase ratio readout; series mostly up to 104 µM
In short: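 Read-out: CCF4 FRET emission ratio 460nm/530nm (excitation 405nm), converted to %Activity, with AC50 fitted across a compound titration. ME-180 cells carried an HRE-driven beta-lactamase reporter; compound exposure 17 h, 37 degrees C.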

[14] = qHTS assay for small molecule antagonists of retinoid X receptor alpha signaling (AID 588546; active = well fitted inhibition curve with a large enough effect in the signal ratio, with a control signal flat, not every such curve was filed as active; the % refers to the signal ratio;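 note: cells stimulated with 9-cis-retinoic acid as agonist; % is set by controls: 0 for no effect and ±100 for the full control effect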); conditions: HEK293T RXRa-UAS-bla, beta-lactamase ratio, antagonist mode; measured here: W530 green channel, cytotoxicity proxy
In short: (§1)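 Beta-lactamase reporter inhibition, read as CCF4 fluorescence ratio (ex 405, em 460/530 nm) after 2 h at RT. HEK293T UAS-bla cells, 2500/well, were stimulated with 9-cis-RA at 500 or 100 nM final alongside test compound for 18 h at 37 C.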

[15] = molecular target: Retinoic acid receptor RXR-alpha (Homo sapiens) (UniProt P19793); assay: as above; conditions: HEK293T RXRa-UAS-bla, beta-lactamase ratio, antagonist mode
Chain of Retinoic acid receptor RXR-alpha (Homo sapiens) (P19793 whole entry, looked up): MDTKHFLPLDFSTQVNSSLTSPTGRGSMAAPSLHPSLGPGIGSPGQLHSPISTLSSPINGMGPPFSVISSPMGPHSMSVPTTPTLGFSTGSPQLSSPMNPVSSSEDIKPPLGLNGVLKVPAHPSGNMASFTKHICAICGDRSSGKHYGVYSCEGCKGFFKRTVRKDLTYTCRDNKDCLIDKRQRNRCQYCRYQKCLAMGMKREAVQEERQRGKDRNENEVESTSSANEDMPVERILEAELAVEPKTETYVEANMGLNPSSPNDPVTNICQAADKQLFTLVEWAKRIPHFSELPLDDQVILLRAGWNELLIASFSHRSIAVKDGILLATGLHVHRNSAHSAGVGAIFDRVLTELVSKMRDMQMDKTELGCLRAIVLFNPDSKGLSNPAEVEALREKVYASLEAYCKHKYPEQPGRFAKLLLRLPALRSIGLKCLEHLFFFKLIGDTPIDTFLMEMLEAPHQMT
In short: as §1

[16] = molecular target: Peroxisome proliferator-activated receptor alpha (Homo sapiens) (UniProt Q07869); assay: qHTS assay for small molecule agonists of the peroxisome proliferator-activated receptor alpha (PPARalpha) signaling pathway (AID 651778); conditions: PathHunter PPARalpha complementation, chemiluminescence, 6 h; stronger effect = higher value; note: % of control where 0% means no effect
Chain of Peroxisome proliferator-activated receptor alpha (Homo sapiens) (Q07869 whole entry, looked up, the tested form may be a part): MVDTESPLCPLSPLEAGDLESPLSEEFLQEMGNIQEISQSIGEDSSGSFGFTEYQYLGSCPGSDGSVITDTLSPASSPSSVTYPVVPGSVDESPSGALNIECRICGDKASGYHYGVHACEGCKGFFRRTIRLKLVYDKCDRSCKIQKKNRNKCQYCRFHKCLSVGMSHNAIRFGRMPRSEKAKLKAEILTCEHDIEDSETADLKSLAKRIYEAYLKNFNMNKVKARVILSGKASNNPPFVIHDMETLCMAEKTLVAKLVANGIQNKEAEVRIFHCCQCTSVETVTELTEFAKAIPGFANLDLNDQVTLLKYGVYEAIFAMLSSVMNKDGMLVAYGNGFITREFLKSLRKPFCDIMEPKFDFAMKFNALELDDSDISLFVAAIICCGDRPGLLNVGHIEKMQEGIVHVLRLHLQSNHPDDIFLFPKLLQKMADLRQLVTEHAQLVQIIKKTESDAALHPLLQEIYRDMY
In short: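 Enzyme-fragment complementation assay in which ligand-bound PPARalpha translocates and forms an active enzyme that generates chemiluminescence. Cells were plated overnight, exposed to compound for 6 hr at 37 C, and then given detection reagent for 60 min at room temperature.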

[17] = qHTS assay for small molecule agonists of the antioxidant response element (ARE) signaling pathway measured by Nrf2-dependant transcriptional activity - cell viability counter screen (AID 720653; active = well fitted curve in the direction sought with a large enough effect in the repeat runs; an effect the other way counts as inactive or inconclusive; note: % is set by controls: 0 for no effect and ±100 for the full control effect); conditions: ARE-bla HepG2 viability, CellTiter-Glo ATP luminescence, 16 h; stronger effect = lower value
In short: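 ARE-bla HepG2 cells treated with compounds for 16 h at 37C; this counter screen measures viability as intracellular ATP by CellTiter-Glo luminescence after 30 min at room temperature.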

[18] = qHTS assay for cell viability of HEK293 cells (AID 743288); conditions: ATP luminescence (CellTiter-Glo), 18 h; max response: stronger effect = lower value; note: % is set by controls: 0 for no effect and ±100 for the full control effect; nearly all actives have a fitted effect of over 50% in size
In short: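 HEK293, 18 h, 37 C, ATP luminescence. Cells at 2,000/well were allowed at least 5 h to settle before dosing; CellTiter-Glo developed 30 min at RT.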

[19] = qHTS assay for cell viability of the p53RE-bla HCT-116 cell line (AID 743292); conditions: p53RE-bla HCT-116 viability, ATP luminescence, 16 h; series mostly up to 95 µM; note: % is set by controls: 0 for no effect and ±100 for the full control effect; nearly all actives have a fitted effect of over 55% in size
In short: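 ATP-based luminescent viability (CellTiter-Glo, 30 min RT) after 16 h compound treatment at 37 C of p53RE-bla HCT-116 cells, seeded at 4,000 cells/well and rested 5 h before dosing.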

[20] = qHTS assay for small molecule agonists of retinoid X receptor alpha signaling (AID 588544); conditions: HEK293T RXRa-UAS-bla, beta-lactamase reporter, 18 h; 530 nm emission

Brc1ccc(Oc2cc(Br)c(Br)cc2Br)c(Br)c1
10.6% and 6.53%: max response [14]
inactive: Potency [1] > 92 µM | Potency [2] > 92 µM | Potency [3] > 92 µM | Potency [4] > 92 µM | activity change, negative = cytotoxicity [5] -13.1% and -22.5% | Potency [6] | Potency [7] | Potency [8] | activity change, negative = cytotoxicity [9] -20.3% [at 91.7 µM] and -14.3% [at 91.7 µM] | outcome [10] | caspase-3 activation [11] 17.5% | outcome [12] | outcome [13] | max response [15] -5.38% and -23.6% | max response [16] 8.87% and 4.12% and 3.75% | max response [17] -1.22% and 3.3% and -21% | max response [18] -22.3% and -23.6% | Potency [19]

Cc1ccc(O)c(C)c1
inactive: Potency [1] > 92 µM | Potency [2] > 92 µM | Potency [3] > 92 µM | Potency [4] > 92 µM | activity change, negative = cytotoxicity [5] 3.22% | Potency [6] | Potency [7] | Potency [8] | activity change, negative = cytotoxicity [9] -11.8% [at 91.7 µM] | outcome [10] | caspase-3 activation [11] 2.67% | outcome [12] | outcome [13] | max response [15] 0.533% and 0.504% and 10.6% | max response [16] -1.5% and -1.55% and 1.86% | max response [17] -4.5% and -1.52% | max response [18] -1.16% and -6.96% and -11.5% | Potency [19]
-1.3% and -5.42%: max response [20]
-12.5% and -7.89% and -6.08%: max response [14]

CC(O)CCl (centres undefined)
-11.9% and -9.91%: max response [20]
-12.9% and -6.32%: max response [14]
inactive: Potency [1] > 92 µM | Potency [2] > 92 µM | Potency [3] > 92 µM | Potency [4] > 92 µM | activity change, negative = cytotoxicity [5] 4.45% | Potency [6] | Potency [7] | Potency [8] | activity change, negative = cytotoxicity [9] -0.642% | outcome [10] | caspase-3 activation [11] 1.88% | outcome [12] | outcome [13] | max response [15] -5.06% and 5.36% | max response [16] -0.405% and -1.63% | max response [17] -0.544% and -11.8% | max response [18] 2.39% and -2.48% | Potency [19]

Clc1cccc(C(Cl)(Cl)Cl)n1
inactive: Potency [1] > 92 µM | Potency [2] > 92 µM | Potency [3] > 92 µM | Potency [4] > 92 µM | activity change, negative = cytotoxicity [5] -0.893% | Potency [6] | Potency [7] | Potency [8] | activity change, negative = cytotoxicity [9] -6.77% | outcome [10] | caspase-3 activation [11] -0.503% | outcome [12] | outcome [13] | max response [15] 0.436% and 2.35% | max response [16] -0.105% and 0.0446% | max response [17] 1.86% and -5.38% | max response [18] 8.34% and -7.37% | Potency [19]
-9.56% and 6.27%: max response [20]
-2.2% and -16.3%: max response [14]

C[N+](C)(C)Cc1ccccc1
3.34% and -11.4%: max response [20]
inactive: Potency [1] > 92 µM | Potency [2] > 92 µM | Potency [3] > 92 µM | Potency [4] > 92 µM | activity change, negative = cytotoxicity [5] -12.6% | Potency [6] | Potency [7] | Potency [8] | activity change, negative = cytotoxicity [9] 0.397% [at 91.7 µM] | outcome [10] | caspase-3 activation [11] 0.448% | outcome [12] | outcome [13] | max response [15] 9.55% and -19% | max response [16] -5.46% and 0.269% | max response [17] -0.49% and -11.3% | max response [18] 3.84% and -11.6% | Potency [19]
0.533% and -1.08%: max response [14]

C=CC(C)=O
-5.91%: max response [14]
-8.63%: max response [20]
inactive: Potency [1] > 92 µM | Potency [2] > 92 µM | Potency [3] > 92 µM | Potency [4] > 92 µM | activity change, negative = cytotoxicity [5] -2.38% | Potency [6] | Potency [7] | Potency [8] | activity change, negative = cytotoxicity [9] 14% | outcome [10] | caspase-3 activation [11] -0.622% | outcome [12] | outcome [13] | max response [15] 8.07% | max response [16] -1.26% | max response [17] 0.624% | max response [18] 0.318% | Potency [19]

Cc1cccc(C#N)c1
3.52%: max response [14]
inactive: Potency [1] > 92 µM | Potency [2] > 92 µM | Potency [3] > 92 µM | Potency [4] > 92 µM | activity change, negative = cytotoxicity [5] -15.8% | Potency [6] | Potency [7] | Potency [8] | activity change, negative = cytotoxicity [9] -8.34% | outcome [10] | caspase-3 activation [11] 0.831% | outcome [12] | outcome [13] | max response [15] 20.5% | max response [16] -0.3% | max response [17] -8.19% | max response [18] 0.442% | Potency [19]
-7.67%: max response [20]

Source: PubChem BioAssay (NCATS)
